High-throughput results (PubChem BioAssay)
An excerpt weighted towards active compounds, which were near 1.4% of everything screened.
BCR signal inh – blocks chronic active B-cell receptor signaling. AID 493014. 0.05% of 340,000 active. Potency, µM (highest dose often 46.1 µM), without a hit: at the highest dose activity change, negative = inhibition, most hits filed as inhibitors. ABC-DLBCL IkBa-CBG/CBR reporter, luminescence ratio, 4 h; active = well fitted inhibition curve with a large enough effect in the signal ratio, with a control signal flat, not every such curve was filed as active; inconclusive = small, poorly fitted or top-dose-only effect, or effect the other way, or a change in a side signal; the % refers to the signal ratio;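 note: potency is the fitted concentration of half-maximal effect; plate controls were basal doxycycline-induced cells for no effect and cells given 10 µM MG132 for full effect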
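TMD8 human ABC-DLBCL cells with doxycycline-inducible IκBα–green luciferase fusion and unfused red luciferase, in 0.5% FBS medium; compounds up to 46 uM, 4 h at 37C. Green/red luminescence ratio, filter-overlap corrected, fitted to concentration-response curves.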
Nrf2 activator – Nrf2 pathway activation. AREc32 ARE-luciferase reporter (MCF7-derived line), luminescence, 24 h. Potency, µM (highest dose often 46.1 µM), for inactives: at the highest dose activation, hits mostly activators. 0.31% of 410,000 active; note: potency is the fitted concentration of half-maximal effect; % of control where 0% means no effect; nearly all actives have a fitted effect of over 65% in size
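For detection, Steady-Glo was added and plates sat 30 min at RT; before that, AREc32_Fluc cells grown overnight in OPTI-MEM/5% FBS had been treated with 23 nL compound for 24 hr at 37 deg C.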
BRCA1 expr act – BRCA1 expression activation | MCF7-BRCA1-FFLuc reporter, luminescence, 48 h; response scale: scaled: vehicle 0%, 10 µM genistein 100% | Potency, µM (highest dose often 46.1 µM), for the others: top-dose activation, usual class: activators | 1.1% of 380,000 active; note: potency is the fitted concentration of half-maximal effect; nearly all actives have a fitted effect of over 80% in size
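48 h compound treatment of MCF7-BRCA1-FFLuc cells (phenol-red free MEM, 37 °C), then 15 min with luciferase substrate and luminescence imaging.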
Integrin act MD – integrin-mediated muscular dystrophy alleviation activation | alpha7betagal myoblasts, beta-gal FDG fluorescence, 48 h | Potency, µM (series often up to 38.3 µM), without a hit: at the highest dose activation, hits mostly activators | 0.064% of 350,000 active;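 note: potency is the fitted concentration of half-maximal effect; 100% = response of the positive control SU9516; nearly all actives have a fitted effect of over 60% in size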
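alpha7betagal+/- myoblasts (passage 13, 250/well) treated 48 h at 37C with compounds at 1:260 dilution of DMSO stock. Lysed, then beta-galactosidase activity read as FDG fluorescence (ex 480/em 540) after 30 min, with pre-read for autofluorescence.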
IL-2 act – activators of IL-2 | AID 652025 | 0.065% of 360,000 active | IL-2 activation reporter assay, cell-based qHTS; stimulated with anti-CD3/CD4/CD28 beads; in transgenic mouse T cells | activation, % (series mostly up to about 46 µM); in the data active = activation above about 50%; inconclusive = mostly about 30% to 49%; note: 0% is about no effect
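Readout: EGFP and DsRed signals by fluorescent plate cytometry. Unstimulated transgenic mouse T cells received compound 60 min before antibody-bead stimulation, then incubated 18 h at 37 degrees C.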
N370S GC – N370S glucocerebrosidase modulation, Gaucher chaperone candidate; N370S GC spleen homogenate, 4MU-glucoside fluorescence; Potency, µM (top dose mostly 59.4 µM), for the others: top-dose activity change, negative = inhibition, actives largely listed as inhibitors; 0.092% of 330,000 active;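 note: potency is the fitted concentration of half-maximal effect; 0% = full enzyme activity and -100% = no enzyme basal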
An asterisk follows results filed as active; ? = inconclusive; · = no result shown; [ ] = remark or other dose. Unless noted, calls come from the whole dose curve; as a rule, active = well fitted curve in the direction sought with a large enough effect; inconclusive = small, poorly fitted or top-dose-only effect, or another doubt; inactive = no such curve, though single readings can be large; an effect the other way counts as inactive or inconclusive.

SMILES	BCR signal inh	Nrf2 activator	BRCA1 expr act	Integrin act MD	IL-2 act	N370S GC
COC(=O)CNC(=O)CCc1nnc(C2(c3ccc(Cl)cc3)CCC2)o1	0%	0%	54%	-21%	0	-3%
COc1ccc(C(=O)C2C(=O)C(=O)N(Cc3ccco3)C2c2cccs2)cc1 (centres undefined)	·	·	15%	·	·	·
CN(C)CCNc1ccc2nnn3c4ccc(O)cc4c(=O)c1c23	·	2%	-75%	-17%	-1	·
Cc1ccc(OCc2nc(-c3ccccn3)no2)cc1	?	0%	?	21%	-2	30%
CCCCOC(=O)c1ccc(Nc2ncnc3nc[nH]c23)cc1	?	0%	10µM*	0%	-2	4%
C/C(=N/NC(=O)c1cccs1)c1cccc(N)c1	?	6%	11µM*	-9%	-2	-20%
COc1cccc(/C(C)=N/N=C(\C)c2cccc(OC)c2)c1	?	5%	3.2µM*	15%	1	-9%
O=C(C1=C[C@@H](c2ccc(C(F)(F)F)cc2)C[C@@H](OCc2ccc(CO)cc2)O1)N1CCN(Cc2ccc3c(c2)OCO3)CC1	-4%	0%	-8%	-41%	-5	10µM*
FC(F)(F)c1ccc(N=Cc2sc(N3CCOCC3)nc2-c2ccccc2)cc1	-2%	0%	0%	-26%	-1	5%
COc1ccc(NC(=O)COC(=O)c2cc(=O)c3ccccc3o2)cc1OC	?	13µM*	-7%	9%	-5	·
CN(c1ccc(C(=O)Nc2ccc3c(c2)OCCO3)cc1)S(C)(=O)=O	?	0%	24%	?	-3	7%
Cc1ccccc1C(=O)Nc1ccnn1C1CCN(Cc2ccccn2)CC1	-1%	0%	-5%	-40%	-2	0%
O=C(Nc1nc2ccccc2s1)NC1CCCCC1	?	1%	?	24%	-1	21%
CN1CCOc2cc(S(=O)(=O)NCc3ccc(S(N)(=O)=O)cc3)ccc21	-12%	0%	-5%	24%	-1	2%
COc1ccccc1-c1ccc(Nc2cccc(C(C)=O)c2)nn1	?	3%	71%	15%	-1	2%
O=C(Nc1ccccn1)Nc1ccccc1[N+](=O)[O-]	-14%	4µM*	-18%	-26%	0	5%
COc1ccc(NC(=O)n2nc(OC(=O)c3cccs3)cc2N)cc1	?	0%	13µM*	10%	-2	2%
O=C(/C=C/c1ccco1)NCCc1ccc(F)cc1	?	14µM*	96%	-45%	1	-16%
CCOC(=O)c1ccc(-n2ncc(C(=O)OCC)c2N)cc1	-4%	1%	3%	8%	0	-13%
CCc1ccc(NC(=O)Nc2ccc3c(c2)CCC3)cc1	-1%	-1%	3.5µM*	-8%	-1	6%
CSc1nc2nc(C)cc(-c3ccccc3)n2n1	?	1%	-5%	6%	-1	10%
CS(=O)(=O)Nc1ccc(-c2ccc3nccn3c2)cc1	·	0%	18%	·	0	·
Cc1ccc(S(=O)(=O)NNC(=O)c2ccc(C(=O)N(c3ccccc3)c3ccccc3)cc2)cc1	·	·	-22%	·	·	·
Cn1c(N)c(C(=O)CSc2ccc3c(c2)OCCO3)c(=O)n(C)c1=O	?	0%	21%	-21%	1	-7%
CCOCc1nnc(NC(=O)c2ccc(OC)cc2)s1	16%	4%	13µM*	-5%	2	2%
SMILES	BCR signal inh	Nrf2 activator	BRCA1 expr act	Integrin act MD	IL-2 act	N370S GC
CC(=O)Nc1ccc(C(=O)OCCCOC(=O)c2ccc(NC(C)=O)cc2)cc1	4%	-1%	23%	23%	-2	1%
CCOc1ccc(NC(=O)Nc2cc(C)ccc2F)cc1	?	4%	2.5µM*	25%	-2	18%
CCOC(=O)c1[nH]c(C)c(CCC(=O)NCc2ccc(OCC)cc2)c1C	·	1%	·	·	·	·
C=C(C)C1CC=C(C)/C(=N/NC(=O)c2cccs2)C1 (centres undefined)	?	7%	10µM*	18%	0	20%
OCCC#Cc1c(-c2ccsc2)sc2ccccc12	16%	2.5µM*	-30%	-5%	0	5%
O=S(=O)(c1ccc2c(c1)OCCO2)N1CCN(CCc2ccccc2)CC1	·	·	13%	·	·	·
O=C(CCNc1cccc(C(F)(F)F)c1)c1ccco1	?	16µM*	-18%	-17%	-2	-1%
Cc1[nH]n(-c2ccccc2)c(=O)c1C=Nc1ccc2[nH]c(=O)[nH]c2c1	-5%	0%	0%	8%	52*	-4%
NC(=O)c1c(NC(=O)c2ccccc2)sc2c1CCN(Cc1ccccc1)C2	20%	6%	17%	-9%	317*	-1%
COc1ccc(Nc2nc(N)nc(CSc3nccn3C)n2)cc1	?	0%	3.2µM*	4%	0	-1%
O=C(CSc1nnc(-c2ccncc2)o1)Nc1cccc(F)c1	-8%	4%	?	12%	1	-14%
COC(=O)C(Cc1ccc(OC(=O)c2ccc(Cl)cc2)cc1)N1Cc2ccccc2C1=O (centres undefined)	-2%	5%	13µM*	5%	1	?
O=C(Nc1ccccc1)Nc1ccc(-n2ccc(C(F)(F)F)n2)cc1	?	3%	3.5µM*	-58%	-1	14%
O=C(NCCSc1c[nH]c2ccccc12)c1ccc(Cl)cc1	·	0%	·	·	·	·
Cc1ccc(Cl)cc1N1C(=O)CC(Sc2ccccc2N)C1=O (centres undefined)	·	-1%	-5%	-27%	1	·
N#Cc1ccc(NC(=O)COc2ccccc2C(=O)Nc2ccccc2)cc1	·	·	0%	·	·	·
Cc1ccc(-n2ncc3c(NCc4cccnc4)ncnc32)cc1C	6%	-1%	1µM*	1%	-3	-13%
O=C(O)c1ccc(CNc2ncnc3nc[nH]c23)cc1	·	·	0%	·	·	·
CC1CCN(C(=O)c2cc3ccccc3o2)CC1	?	0%	11µM*	7%	0	4%
C=C1C=C(C(F)F)n2ncc(C(=O)N3CCc4ccccc4C3)c2N1	·	·	5%	·	·	·
Cc1nc(-c2ccc(NC(=O)C3CC3)cc2)cs1	?	0%	?	3%	0	-7%
CN1CCSc2ccc(C(=O)Nc3cc(F)ccc3F)cc21	?	6%	13µM*	14%	-1	21%
O=C(Nc1cccc2ccccc12)c1cc2c(cc1Br)OCO2	11µM*	0%	-13%	-7%	-2	-6%
O=C(C[n+]1cccc(Br)c1)c1ccc2c(c1)CCCC2	·	·	86%	·	·	·
Cc1ccc(NC(=O)COC(=O)CCC(=O)c2cccs2)c(Br)c1	-1%	0%	3%	-7%	0	·
